Reference: PubChem BioAssay (NCATS)
Values joined by “and” are separate entries in the source; they are usually repeats but may differ in a detail not shown here. Equal values may be shown once. Inconclusive results are not listed. Active and inactive are the calls of the source. Unless noted, the call rests on the fitted dose curve; in most records, active means well fitted curve in the direction sought with a large enough effect; inconclusive means small, poorly fitted or top-dose-only effect, or another doubt; inactive means no such curve, though single readings can be large; an effect the other way counts as inactive or inconclusive.

Experiments:
[1] = Cell Viability - Hek293 (AID 427;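 active means compounds whose dose-response curve shows a full or clear partial loss of cell viability, called from curve shape rather than a numeric limit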;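 further: potency means the concentration at half of the fitted maximal effect; cells exposed to compound for 40 hours at 37 °C before reading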); conditions: qHTS
Outline: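 Luminescent ATP read-out (CellTiter-Glo, 20 min RT) after 40 hr compound exposure at 37 °C in complete medium. Signal normalized to DMSO (basal) and 100 uM tamoxifen (100% inhibition); concentration-response fitted with the standard Hill equation to give AC50.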

[2] = Cell Viability - HepG2 (AID 433; calls by dose curve;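 further: potency means the concentration at half of the fitted maximal effect; potency for ATP loss meaning cytotoxicity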); conditions: qHTS
Outline: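 Read-out is luciferase-based quantitation of cellular ATP as a measure of viable HepG2 cells after 40 h treatment at 37 °C. Signal decrease is scaled between DMSO-only and 100 uM tamoxifen controls, with AC50 fitted by the Hill equation.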

[3] = Cell Viability - SK-N-SH (AID 435; calls by dose curve;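 further: potency means the concentration at half of the fitted maximal effect; compound exposure lasted 40 h at 37 °C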); conditions: SK-N-SH neuroblastoma cell viability qHTS
Outline: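 Luminescent ATP signal served as the viability read-out after 40 hours of compound treatment of human neuroblastoma SK-N-SH cells. Concentration-response data, scaled between DMSO and 100 uM tamoxifen, gave AC50 values by standard Hill modeling.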

[4] = molecular target: Mitogen-activated protein kinase 10 (Mus musculus) (UniProt Q61831); assay: JNK3 AlphaScreen Assay (AID 530; active means well fitted curve in either direction with a large enough effect, not every such curve was filed as active;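 further: kinase came from lysate of stimulated human HepG2 cells; signal reports phosphorylation of biotinylated GST-cJun 1-79 at Ser73 with 10 µM ATP; on the % scale 0 is the no-effect control and ±100 the full control effect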); conditions: JNK3 lysate, c-Jun phosphorylation; series mostly up to 57.1 µM
Outline: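 Pre-activated (IL-1β/TNFα) JNK3 in HepG2 lysates phosphorylates biotin-GST-cJun(1-79), 10 uM ATP; anti-phospho-cJun(Ser73) AlphaScreen read at room temperature, pH 7.6 Tris buffer. Compounds pre-incubated 15 min as titrations.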

[5] = Cell Viability - Renal Proximal Tubule (AID 545); conditions: renal proximal tubule cells viability; series mostly up to 91.7 µM;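 further: 0% = DMSO only and -100% = 100 µM tamoxifen; nearly all actives have a fitted effect of over 40% in size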
Outline: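 Luminescent ATP signal (CellTiter-Glo) served as the viability read-out after 40 hr compound exposure of freshly isolated rat proximal tubule cells at 37 °C. Concentration-dependent ATP loss was fitted with the Hill equation to give AC50.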

[6] = Cellular Toxicity (caspase-3) HUV-EC-C (AID 656); conditions: HUV-EC-C cells, caspase-3 activation (apoptosis), vehicle = 0, 100 µM tamoxifen = 100%; series mostly up to 92.2 µM;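 further: 0% = DMSO basal and 100% = 100 µM tamoxifen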
Outline: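 qHTS; HUV-EC-C, 1000 cells/well; 5 hr settle, 16 hr cmpd, 37°C; Caspase-Glo 3/7, 20 min RT; luminescence. Norm: DMSO = 0%, tamoxifen 100 uM = 100%. Hill-fit AC50.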

[7] = Cellular Toxicity (caspase-3) SHSY5Y (AID 657); conditions: SH-SY5Y caspase-3 activation, DMSO zero, 10 µM staurosporine = 100%; series mostly up to 91.7 µM;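 further: cells exposed to compound for 16 hours at 37 °C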
Outline: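 qHTS, SH-SY5Y, 1500 cells/well, 5 h pre-incubation 37 °C; compound 16 h 37 °C; Caspase-Glo 3/7 1 h RT; luminescence. Norm.: DMSO = 0, 10 uM staurosporine = 100%. Hill fit → AC50.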

[8] = Cellular Toxicity (caspase-3) MRC-5 (AID 659); conditions: MRC-5 cells, luminescence, normalized: DMSO 0%, 10 µM staurosporine 100%; series mostly up to 91.7 µM
Outline: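 MRC-5 human normal lung fibroblasts, 1500 cells/well, treated 16 h at 37 °C in complete medium. Caspase 3/7 measured by Caspase-Glo luminescence after 1 h at room temperature. Normalized to DMSO and 10 uM staurosporine; AC50 from Hill fit.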

[9] = MultiTox-Fluor Cytotoxicity Assay - LYMP1-002 - Live Cells (AID 955); conditions: LYMP1-002 lymphoblastoid live-cell protease fluorescence viability; series mostly up to 46.1 µM;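 further: cells exposed to compound for 16 hours; on the % scale 0 is the no-effect control and ±100 the full control effect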
Outline: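 Read-out is live-cell protease activity (cell-permeant GF-AFC substrate, fluorescence Ex/Em=405/510), where a decrease indicates acute toxicity. Human lymphoblastoid cells were treated 16 hours at 37 C in a concentration series, and AC50 values came from standard Hill modelling.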

[10] = Cell Viability - LYMP1-003 - Assay at 24 hr (AID 963); conditions: LYMP1-003 lymphoblastoid cell viability; series mostly up to 92.2 µM;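 further: plate controls were DMSO only for no effect and tetraoctylammonium bromide positive control for full effect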
Outline: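 Cells seeded at 2500/well, 5 hr at 37 C; compounds added; 24 hr at 37 C; CellTiter-Glo added, 30 min room temperature; luminescence read. Decrease in ATP taken as cytotoxicity, AC50 from Hill modelling.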

[11] = Cell Viability - LYMP2-009 (AID 968); conditions: LYMP2-009 lymphoblastoid cell viability; series mostly up to 92.2 µM;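 further: cells exposed to compound for 24 h at 37 °C; 0% = DMSO alone and the full-kill end = tetraoctylammonium bromide at 92 µM; nearly all actives have a fitted effect of over 55% in size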
[12] = Cell Viability - LYMP2-017 (AID 972); conditions: LYMP2-017 lymphoblastoid cell viability; series mostly up to 92.2 µM;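 further: cells exposed to compound for 24 hours at 37 °C; on the % scale 0 is the no-effect control and ±100 the full control effect; nearly all actives have a fitted effect of over 55% in size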
Outline: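 2500 cells/well, 5 h 37 C; cpd 24 h 37 C in complete medium; CellTiter-Glo, 30 min RT; luminescence (ATP). AC50 via Hill fit, qHTS.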

[13] = Cell Viability - LYMP2-025 (AID 976); conditions: LYMP2-025 lymphoblastoid cell viability; series mostly up to 92.2 µM;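 further: cells exposed to compound for 24 h at 37 °C; plate controls were DMSO only for no effect and tetraoctylammonium bromide control for full effect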
Outline: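 Seed 2500 LYMP2-025 cells/well; 5 hr at 37 C; add compound; 24 hr at 37 C; add CellTiter-Glo; 30 min RT; read luminescence. AC50 from Hill-modelled concentration-response.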

[14] = Cell Viability - LYMP2-024 (AID 988); conditions: LYMP2-024 lymphoblastoid cell viability; series mostly up to 92.2 µM;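 further: plate controls were DMSO only for no effect and 92 µM tetraoctylammonium bromide for full effect; nearly all actives have a fitted effect of over 60% in size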
Outline: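 Steps: seed 2500 cells/well, 5 hr 37 C; add compound, 24 hr 37 C; add CellTiter-Glo, 30 min room temperature; read luminescence. AC50 derived by Hill modelling of concentration-dependent ATP loss.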

[15] = Cell Viability - LYMP1-002 - Assay at 40 hr (AID 994); conditions: LYMP1-002 lymphoblastoid cell viability; series mostly up to 92.2 µM;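 further: 0% = DMSO only and full inhibition = 92 µM tetraoctylammonium bromide; nearly all actives have a fitted effect of over 60% in size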
Outline: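 Luminescent ATP signal served as the viability readout, with decreases taken as toxicity. Cells were treated with compounds across a concentration range for 40 hours at 37 C, and AC50 values came from standard Hill modeling.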

[16] = molecular target: Peroxisome proliferator-activated receptor alpha (Homo sapiens) (UniProt Q07869); assay: qHTS assay for small molecule agonists of the peroxisome proliferator-activated receptor alpha (PPARalpha) signaling pathway (AID 651778); conditions: PathHunter PPARalpha complementation, chemiluminescence, 6 h; stronger effect = higher value; further: % of control where 0% means no effect
Outline: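 Enzyme-fragment complementation assay in which ligand-bound PPARalpha translocates and forms an active enzyme that generates chemiluminescence. Cells were plated overnight, exposed to compound for 6 hr at 37 C, and then given detection reagent for 60 min at room temperature.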

[17] = qHTS assay for small molecule agonists of the antioxidant response element (ARE) signaling pathway measured by Nrf2-dependant transcriptional activity - cell viability counter screen (AID 720653; active means well fitted curve in the direction sought with a large enough effect in the repeat runs; an effect the other way counts as inactive or inconclusive; further: on the % scale 0 is the no-effect control and ±100 the full control effect); conditions: ARE-bla HepG2 viability, CellTiter-Glo ATP luminescence, 16 h; stronger effect = lower value
Outline: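 ARE-bla HepG2 cells treated with compounds for 16 h at 37C; this counter screen measures viability as intracellular ATP by CellTiter-Glo luminescence after 30 min at room temperature.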

Sequence of Peroxisome proliferator-activated receptor alpha (Homo sapiens) (Q07869 whole entry, looked up, the tested form may be a part): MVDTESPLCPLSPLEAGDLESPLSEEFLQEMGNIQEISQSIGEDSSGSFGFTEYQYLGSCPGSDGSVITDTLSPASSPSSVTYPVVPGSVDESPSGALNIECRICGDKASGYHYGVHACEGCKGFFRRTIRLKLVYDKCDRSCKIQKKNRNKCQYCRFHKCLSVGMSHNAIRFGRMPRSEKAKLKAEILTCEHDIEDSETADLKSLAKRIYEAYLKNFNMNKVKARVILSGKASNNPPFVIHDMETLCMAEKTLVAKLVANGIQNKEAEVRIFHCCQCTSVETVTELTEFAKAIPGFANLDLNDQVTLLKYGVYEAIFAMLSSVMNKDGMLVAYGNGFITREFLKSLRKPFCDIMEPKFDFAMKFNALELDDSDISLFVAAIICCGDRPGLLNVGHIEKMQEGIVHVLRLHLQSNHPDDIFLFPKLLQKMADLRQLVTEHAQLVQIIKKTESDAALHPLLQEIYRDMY

O=NN1CCCCC1
inactive: Potency [1] > 92 µM | Potency [2] > 92 µM | Potency [3] > 92 µM | Potency [4] | outcome [5] | outcome [6] | outcome [7] | outcome [8] | outcome [9] | outcome [10] | Potency [11] | Potency [12] | Potency [13] | Potency [14] | Potency [15] | max response [16] -3.04% | max response [17] -0.59%

CC(C)(COCC1CO1)COCC1CO1 (stereo unspecified)
inactive: Potency [1] > 92 µM | Potency [2] > 92 µM | Potency [4] | outcome [5] | outcome [6] | outcome [7] | outcome [8] | outcome [9] | outcome [10] | Potency [11] | Potency [12] | Potency [13] | Potency [14] | Potency [15] | max response [16] -0.497% | max response [17] 1.11%

C=CCO
inactive: Potency [1] > 92 µM | Potency [2] > 92 µM | Potency [3] > 92 µM | Potency [4] | outcome [5] | outcome [6] | outcome [7] | outcome [8] | outcome [9] | outcome [10] | Potency [11] | Potency [12] | Potency [13] | Potency [14] | Potency [15] | max response [16] -7.9% | max response [17] 1.93%

CCC(Cl)[N+](=O)[O-] (stereo unspecified)
inactive: Potency [1] > 92 µM | Potency [2] > 92 µM | Potency [3] > 92 µM | Potency [4] | outcome [5] | outcome [6] | outcome [7] | outcome [8] | outcome [9] | outcome [10] | Potency [11] | Potency [12] | Potency [13] | Potency [14] | Potency [15] | max response [16] 11.6% | max response [17] -4.85%

Clc1cccc(Cl)c1
inactive: Potency [1] > 92 µM | Potency [2] > 92 µM | Potency [3] > 92 µM | Potency [4] | outcome [5] | outcome [6] | outcome [7] | outcome [8] | outcome [9] | outcome [10] | Potency [11] | Potency [12] | Potency [13] | Potency [14] | Potency [15] | max response [16] -0.108% | max response [17] -2.71%

Clc1ccccc1
inactive: Potency [1] > 92 µM | Potency [2] > 92 µM | Potency [3] > 92 µM | Potency [4] | outcome [5] | outcome [6] | outcome [7] | outcome [8] | outcome [9] | outcome [10] | Potency [11] | Potency [12] | Potency [13] | Potency [14] | Potency [15] | max response [16] -0.13% | max response [17] -18.9%

ClCC(Cl)CCl
inactive: Potency [1] > 92 µM | Potency [2] > 92 µM | Potency [3] > 92 µM | outcome [5] | outcome [6] | outcome [7] | outcome [8] | outcome [9] | outcome [10] | Potency [11] | Potency [12] | Potency [13] | Potency [14] | Potency [15] | max response [16] -4.72% and -1.22% | max response [17] 3.4% and -4.41%

C=CCCl
inactive: Potency [1] > 92 µM | Potency [2] > 92 µM | Potency [3] > 92 µM | Potency [4] | outcome [5] | outcome [6] | outcome [7] | outcome [8] | outcome [9] | outcome [10] | Potency [11] | Potency [12] | Potency [13] | Potency [14] | Potency [15] | max response [16] -5.35% | max response [17] -2.66%

Oc1ccc(Cl)c(Cl)c1Cl
inactive: Potency [1] > 92 µM | Potency [2] > 92 µM | Potency [3] > 92 µM | Potency [4] | outcome [5] | outcome [6] | outcome [7] | outcome [8] | outcome [9] | outcome [10] | Potency [11] | Potency [12] | Potency [13] | Potency [14] | Potency [15] | max response [16] 0.378% | max response [17] 13.8%
